According to PubChem BioAssay AID686978 (National Center for Advancing Translational Sciences (NCATS), 2013):
About 64,000 (15%) of roughly 420,000 compounds were called active. Roughly 27% stayed inconclusive and do not appear here. The call rests on the fitted dose curve; in most records, active means well fitted inhibition curve with a large enough effect; inconclusive means small, poorly fitted or top-dose-only effect; inactive means flat fitted curve, though single readings scatter. Only a sample is shown. A call without a number means that no potency is given here.

Assay: qHTS for Inhibitors of human tyrosyl-DNA phosphodiesterase 1 (TDP1): qHTS in cells in absence of CPT; further: nearly all actives have a fitted effect of over 55% in size
Conditions: DT40 Tdp1-/- hTDP1 cells, no CPT, ATP luminescence, 48 h; activity change, negative = growth inhibition: at 46.2 µM (top of the series)
Method in brief: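 A cellular qHTS used chicken DT40 cells lacking endogenous Tdp1 but carrying stably transfected human TDP1. Compounds were applied without camptothecin, and cell growth kinetics were judged by ATP-dependent luminescence after ≥48 hr.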
Potency means the concentration at half of the fitted maximal effect.

Compound | Potency
C[N+](C)(C)CCNC(=O)c1c[nH]c2ccccc12 | inactive
O=C1c2ccccc2C(=O)N1c1cccc2ccccc12 | inactive
O=C1[C@@H](c2ccccc2)[C@@H](c2ccccc2)N1c1cccnc1 | 8.2 µM (active)
CCCN(C/C=C\I)[C@@H]1CCc2cccc(O)c2C1 | 21.1 µM (active)
CCCc1nc2sc3c(c2c(=O)n1NC(=O)CCCl)CCCC3 | 29.1 µM (active)
COc1cccc(OCc2nnc3n2N=C(c2ccccc2)C(CC(=O)O)S3)c1 (stereo not given) | inactive
CC1CCN(C(=O)c2cccc(S(=O)(=O)N3CCCc4ccccc43)c2)CC1 | 11.6 µM (active)
CCN(CC)c1ccc2c(Nc3ccccc3)c(C=O)c(=O)oc2c1 | inactive
COc1ccc(OC)c(NC(=O)/C=C/c2ccc(C)o2)c1 | inactive
COc1ccc(/C(N)=N/OC(=O)Oc2ccccc2)cc1 | inactive
O=C(COc1ccc(Cl)cc1)NC(=S)Nc1ccccc1N1CCOCC1 | inactive
O=S(=O)(NCc1ccco1)c1cnc(Cl)c(Cl)c1 | inactive
COc1ccc(CNc2nc(NCc3ccc(OC)cc3)c3ncn(C4CCCC4)c3n2)cc1 | 2.31 µM (active)
Cc1ccc(NS(=O)(=O)c2cn(C)c(=O)n(C)c2=O)c(C)c1 | inactive
CCOc1ccccc1N(CC)C(=O)c1cc2ccc3cccnc3c2[nH]1 | 5.8 µM (active)
COc1cccc2cc(C(=O)N3CCN(C(=O)c4ccccc4)CC3)c(=O)oc12 | inactive
Cc1c(Cl)c([N+](=O)[O-])nn1Cc1ccc(C(=O)N/N=C\c2cc(Cl)ccc2O)o1 | 4.61 µM (active)
O=C1C[C@@H]2c3c(cccc3CN1Cc1ccccc1)C[C@@H](O)[C@H]2O | inactive
COC(=O)C(C)NC(=O)COc1ccc2ccccc2c1 (stereo not given) | inactive
Cc1ccc2nc(-c3ccc(Br)cc3)cn2c1 | inactive
Cc1c(NC(=O)Nc2ccc(F)c(Cl)c2)c(=O)n(-c2ccccc2)n1C | inactive
CCOC(=O)c1oc2c(CN3CCN(C)CC3)c(O)ccc2c(=O)c1-c1ccc(Br)cc1 | inactive
CC(C)c1nnc(NC(=O)COC(=O)/C=C/c2ccc([N+](=O)[O-])cc2)s1 | inactive
O=c1c(-c2ccc(F)cc2)nc2cnc(N3CCOCC3)nc2n1-c1ccccc1 | inactive
COc1ccc(-c2cc(C(F)(F)F)n3nc(-c4ccccc4)cc3n2)cc1OC | 16.4 µM (active)

Compound | Potency
CCC1(C2CCN(C(=O)c3cccc(F)c3F)CC2)NC(=O)N(CCc2scnc2C)C1=O (stereo not given) | inactive
CCC(=O)Nc1nc2ccccc2n1Cc1ccccc1C | 14.6 µM (active)
Cc1ccc(S(=O)(=O)N2CCC3(CC2)OCCO3)c(C)c1 | inactive
CCCCC(=O)Nc1c2c(nn1-c1ccc([N+](=O)[O-])cc1)CS(=O)(=O)C2 | inactive
COc1ccc(C2NC(=O)C(=O)/C2=C(\O)c2ccc(Cl)cc2)cc1OC (stereo not given) | inactive
O=[N+]([O-])/C=C/c1ccc2c(ccn2Cc2ccccc2)c1 | 4.11 µM (active)
CCOc1ccc(/C=N/NC(N)=S)cc1 | 16.4 µM (active)
Cc1cc(C)cc(NS(=O)(=O)Cc2ccccc2)c1 | inactive
COCCn1cnc2c1c(=O)n(CC(=O)NN)c(=O)n2Cc1ccccc1 | inactive
CC(C)COc1ccc(C(=O)NNC(=O)CCC(=O)c2cccs2)cc1 | inactive
CC(=O)C1C(c2ccc(Cl)cc2)c2c(n[nH]c2C)CC1(C)O (stereo not given) | inactive
CC(C)Oc1ccc(CCc2n[nH]c(=S)n2Cc2ccccc2)cc1 | 20.6 µM (active)
C=CCOc1cccc(C2NC(=O)c3ccccc3O2)c1 (stereo not given) | inactive
COc1ccc(C2NC(=O)c3ccccc3N2)cc1 (stereo not given) | inactive
O=c1c2ccccc2nc2n1C(CSc1ccc(F)cc1)CN2 (stereo not given) | inactive
Cc1ccc(-c2noc(CC(c3ccccc3)c3ccccc3)n2)cc1 | inactive
Cc1ccc(NC2CCCN(C(=O)CCC3(C)CC3)C2)cc1C (stereo not given) | inactive
CCCCNC1(C#N)CCN(Cc2ccccc2)CC1 | inactive
COc1cccc(OCC(O)CN2CCN(CCO)CC2)c1 (stereo not given) | inactive
CCOC(=O)C1CCCN(S(=O)(=O)c2ccc(-n3cnnn3)c(C)c2)C1 (stereo not given) | inactive
O=C(c1ccco1)N1CCN(CC(=O)N(C2CCCCC2)C2CCS(=O)(=O)C2)CC1 (stereo not given) | inactive
CCCCCCCCCCOC(=O)Cn1c(COc2cccc(OC)c2)[n+](C)c2ccccc21 | 2.31 µM (active)
COc1ccc(NC(=O)CN(C)S(=O)(=O)c2ccccc2)cc1OC | inactive
O=C(c1cn(-c2ccccc2)nc1-c1cccnc1)N1CCCCC1 | inactive
COc1cccc(N(C(=O)CNC(=O)c2ccco2)C(C(=O)NC2CCCCC2)c2cccnc2)c1 (stereo not given) | inactive

Compound | Potency
CN(CCc1ccccc1)c1ccc([N+](=O)[O-])cn1 | inactive
Cc1ccccc1CS(=O)(=O)CC1(O)CCN(C(=O)c2cccc(C(F)(F)F)c2)CC1 | inactive
CC(C)c1ccc(/C=C/C(=O)NNC(=O)c2cccnc2)cc1 | inactive
O=C(NCc1ccc2c(c1)OCO2)c1ccc(Cl)s1 | inactive
C=CCNC(=O)/C(=C\c1cccc([N+](=O)[O-])c1)NC(=O)c1ccccc1 | inactive
Cc1cc(C)n(-c2ccc(C(=O)O)cc2[N+](=O)[O-])n1 | inactive
CN1C(C)(C)CC(NC(=O)CCC(=O)NC2CC(C)(C)N(C)C(C)(C)C2)CC1(C)C | inactive
Cc1ccc(CNC(=O)CCN2C(=O)[C@@H]3Cc4ccccc4CN3C2=O)cc1 | inactive
CCN1CCN(C(=O)c2cc3cc4ccc(OC)cc4nc3s2)CC1 | inactive
CC(C)n1c(-c2ccncc2)n[nH]c1=S | inactive
COc1cc2c(cc1OC)C(c1ccc(C)o1)CC(=O)N2 (stereo not given) | inactive
Cc1cc(C(=O)N2CCC(C(=O)O)CC2)c(C(F)(F)F)o1 | inactive
COc1ccc(C=C2CCC3C(CCCC34OCCO4)C2=O)cc1 (stereo not given) | 23.1 µM (active)
CC(=O)O[C@H]1c2ccccc2-c2ccccc2[C@@H]1OC(C)=O | inactive
CC1=CC(=NNS(=O)(=O)c2ccc([N+](=O)[O-])cc2)CC(C)(C)C1 | inactive
COc1ccc(COCC(O)CN2CCC(C(N)=O)CC2)cc1 (stereo not given) | inactive
N#CCCC(C#N)(c1cccnc1)N1CCOCC1 (stereo not given) | inactive
CS(=O)(=O)Nc1cccc(-c2cn3ccccc3n2)c1 | inactive
CCOC(=O)CCCN1CC(O)=C(c2nc3ccccc3s2)C1=N | inactive
CCCC(=O)N1CCc2[nH]c3ccccc3c2C1 | inactive
COc1ccc(C(=O)Nc2nc(-c3ccc(OC)cc3)c(-c3ccc([N+](=O)[O-])cc3)s2)cc1 | 9.2 µM (active)
CC(C)[C@H](NC(=O)N1c2ccccc2NC(=O)[C@@H]1C(C)C)C(=O)N[C@H](C(=O)O)c1ccccc1 | inactive
O=C(C1CC(=O)N(C2CCCC2)C1)N1CCN(c2cccc(C(F)(F)F)c2)CC1 (stereo not given) | 11.6 µM (active)
COc1cc(NS(=O)(=O)c2ccc(NC(C)=O)cc2)cc(OC)c1 | 8.2 µM (active)
O=C(CN1C(=O)COc2ccccc21)NCCN1CCc2ccccc2C1 | inactive

Compound | Potency
CC(=O)c1ccc(N2CCN(S(=O)(=O)c3c(C)[nH]c(=O)[nH]c3=O)CC2)cc1 | inactive
O=C(CCN1CCCO1)N1CCCC(N2CCN(c3cccc(C(F)(F)F)c3)CC2)C1 (stereo not given) | inactive
Cc1ccc(S(=O)(=O)NC(=O)N2CCCC(C)(C)C2)cc1 | inactive
Cc1cc(C)cc(OCC(=O)O/N=C(\N)Cc2ccc([N+](=O)[O-])cc2)c1 | inactive
O=C(Cc1ccccc1Cl)N1CCN(c2ccccn2)CC1 | inactive
Cc1nnc(NC2=NCCCCC2)o1 | inactive
COc1ccccc1C(=O)NCCC(=O)NC(C)CCc1ccccc1 (stereo not given) | inactive
CCOc1ccc(NC(=O)CN(C)C(=O)c2cccc(S(=O)(=O)N3CCCC3)c2)cc1OCC | inactive
CCOC(=O)c1cc2c(ccn2C)n1CC(=O)N1CCC(C)CC1 | inactive
Cc1cc2c(cc1C)N(C(=O)CN1C(=O)c3ccccc3C1=O)C(C)(C)c1ssc(=S)c1-2 | 25.9 µM (active)
Cc1c(Cl)c([N+](=O)[O-])nn1CCCC(=O)NC(C)c1ccccc1 (stereo not given) | inactive
CCOC(=O)CSc1nnc(NC(=O)c2cccc(S(=O)(=O)N3CCCC3)c2)s1 | inactive
O=C(CSc1cccc2cccnc12)N/N=C/c1cccnc1 | 4.11 µM (active)
CC(C)CNS(=O)(=O)c1ccc(OCC(=O)Nc2ccc3c(c2)OCO3)c(Cl)c1 | inactive
Cc1ccc(-c2nnc(Nc3ccc(C(=O)N(C)C)cc3)c3ccccc23)cc1S(N)(=O)=O | inactive
CCCNC(=O)C1(C)CCN(C(=O)c2ccc(F)cc2Cl)C1 (stereo not given) | inactive
O=C(Cc1cccs1)Nc1nnc(SCc2ccc(F)cc2)s1 | inactive
COc1cccc(CNC(=O)C2CCCN(S(=O)(=O)N3CC(C)CC(C)C3)C2)c1 (stereo not given) | inactive
Cc1cccc(OCC(=O)Nc2ccccc2F)c1 | inactive
Cc1ccc(-c2cn3c(n2)sc2cc(C(=O)NCc4cccs4)ccc23)c(C)c1 | 18.4 µM (active)
CC(C)(C)c1ccc(S(=O)(=O)N2CCN(C(=O)c3ccc4c(c3)C(=O)N(Cc3ccncc3)C4=O)CC2)cc1 | inactive
CC1(C)CC(=O)c2cc(OCC(=O)NCC3CCCO3)ccc2O1 (stereo not given) | inactive
O=C(O)c1ccc(/C=N/Nc2nc(N3CCCCC3)nc(N3CCCCC3)n2)cc1 | inactive
CCN1C(=O)[C@H]2[C@@H](c3ccccc3)N[C@]3(CCCN(Cc4ccc(C)cc4)C3=O)[C@H]2C1=O | inactive
COC(=O)Nc1ncc(CN2C(=O)c3ccccc3C2=O)s1 | inactive
